Measured values as given in the supplement of paper PMC6555819.

The sequences below were run on THRa:RXRa (NR concentration 90 nM, RXRa partner concentration 90 nM) (assay: PBM binding z-score (relative to random genomic background probes); higher = stronger binding; sequences stand for … in GC…GCGATTGACAGCGTAGAATGAAGG).
In short: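 On custom Agilent 4×180K arrays, double-stranded probes with 34-nt variable regions carried direct-repeat seeds, single-nucleotide variants, half-site ablations or random human genomic background. Ligand-free nuclear receptor dimers were applied for 1 h, and binding was read with antibodies against each partner (one per run). Binding z-scores come from regression-normalized fluorescence, with the random background probes as reference.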

In order of falling PBM binding z-score:
1. CCTTACGGGTCACTCCAGGTTATAACATCGGAGT  5.32
2. CCTTCCGGGTCACTCCAGGTTATAGCATCGGAGT  5.19
3. GCATAAAGGTAATACAAGGTGAAAGTCCGATTGT  4.64
4. ATATGTAGGTTACATCCAGGTCATTCAGGCTATG  4.23
5. CTCGAAAGGTCGTGCTCAGGTGAGTGTACCAAAC  4.11
6. TGTCGGAGGACACGAAAGGTCAGAGCTCGACATC  3.78
7. ATATGTAGGTTACAGCCGGGTCATTCAGGCTATG  3.57
8. CCTACTGGCCCAAAAAGGTCATTGATGCCGATAA  3.39
9. CGTCCAAGGTCAGAGAGGTCTGTGAATGCCGAGT  3.38
10. TGACCAAGGTGAAAGGTCGTTGATGCACGCCTTG  3.35
11. ATATGTTGGTTAAGGGTCATTCAGGTTGGTTCGC  3.25
12. CTACCAAGGTAAACAAGGTCGTTGATTACTATTC  3.2
13. CCTAGCAGGCCAATCTGGGTCACTCATGGCTTGA  3.19
14. GCTTACGGGTCAAAGGTGATAGCATGAATAGAAT  3.15
15. ATCGAAAGGTCGAGGTGAGTCTAGAGAAAGGGAA  3.01
16. TCTCGGAGGACACGAAGGTCAGATCTTTCCAGAG  2.94
17. CATGCTAGGTCATGGTCAGCTAATCTACAGTATG  2.87
18. ACTAGCAGGCCAAGTTTGGGTCACACAAACAAAG  2.67
19. CCTCGGAGGACAGAAGGTCAGAGCAGTCCGCTTT  2.67
20. CCTTATGGGTCACTGACAGGTTATAGCATTTGGA  2.59
21. ACTAGCAGGCCAAGTTTGGGTCATTCAAACAAAG  2.55
22. ACTAGCAGGCCAAGGGTCACTCCAGATTAGTCCG  2.55
23. CGTCAAAGTTCACGGTAACGTAACAGAAAGCAGC  2.38
24. CGTCCAAGGTCTATGCTAGGTCAGTGAAAGCATT  2.21
25. AGACTGAGGTTATACGTAGATCAGGGAAGAAAGT  2.01
26. ACTATTAGTTAACTTAGGGCAACCGATACGACGC  1.88
27. GCAGACAGGTGAAACGCAGGTTACTCAGGGTGGC  1.88
28. TTACCAAGGTGAAGGTGGTTGATCCCTCTGTAGA  1.78
29. TGTCAAAGTTAAAAGGTAACGTAAGTATCCACAC  1.72
30. TTTAGCAGGCCAGAGGGTCACTCAAGAGGTACGG  1.6
31. GTACCAAGGTGAATCGGTCGTTGATGAGTAGGCG  1.49
32. AGAATGAGGTTGAGATCAGGGAAACAGAATACAT  1.35
33. TCTACTAGGTCAGTTGGTCAGCTAACGAGCTGCC  1.28
34. CCGACTCGGGCAAGGTTACCATAACGCACAGCCA  1.19
35. TCATATAGGGAAATGCTAGGTGAAAGTCCGATCT  0.846
36. ATCTCTAGGTAACCAAGTTAAGTGAATGCCGAAC  0.825
37. GCGACTGGGGCTTCAGCAGGTTACCATAACTTAA  0.733
38. ACTATTAGTTGACTTTGGGCAACCGATACGACGC  0.55
39. CCGACTGGGGCAAAGGTTTCCATACTCAGTACGA  -0.0772
40. AGAATGAAGTTATACGTAGATCAGGGAAGAAAGT  -0.563
